The results in this text go back to PubChem BioAssay AID1117361 (Southern Research Institute, 2015).

Screen size: about 3,600 compounds; about 900 (25%) were called active. How the calls were made is not given here. Not all results are given here. Potency and affinity values are given separately.

In the assay the target is Protein Tat (Human immunodeficiency virus type 1 group M subtype B (isolate HXB2)) (UniProt P04608). As to the kind of experiment: HIV-1 Tat–TAR interaction blockers – biochemical, fluorescence polarization, FAM-labeled TAR RNA, counter-screen for Vif-APOBEC3G degradation inhibitor project, dose response (AID 1117361). Conditions: Tat-TAR RNA binding; series mostly up to 100 µM; inhibition: at the top concentration.
Regarding `O=C(/C=C/c1ccco1)Nc1ccc(Oc2ccccc2)cc1`, the outcome was inactive.

As to `CCC(=O)N1CCN(c2ccccc2NC(=O)c2cccc(C)c2)CC1`, the inhibition (as a rule, the drop in the measured response relative to a control, in per cent) was 3.41% (inactive).

Regarding `Cc1cccc(NC(=O)CC2NC3CCCCC3NC2=O)c1` (stereo not given), the molecule was called inactive.

As for `O=C(CN1C(=O)CSC1=O)Nc1ccccc1N1CCOCC1`, the “inhibition” value is 4.73% (inactive).

For the molecule `O=C(/C=C/c1ccco1)NC(=S)Nc1ccc(C(=O)O)cc1`, the “inhibition” value is 0.33% (inactive).

Turning to `Cc1ccc2c(c1)CCCN2C(=O)c1cc(C)c(C)s1`, the “inhibition” value was 5.01% (inactive).

As to `Cc1ccc(NC(=O)C(C)Sc2nc3nc(C)cc(C)n3n2)cc1` (stereo not given), the “inhibition” value is 1.65% (inactive).

As for `Cc1cc(C)n(-c2ncc(-c3ccccc3)nn2)n1`, the molecule was classed as inactive.

Take `C=CCOC(=O)CN1C(=O)c2ccccc2C1=O`: the molecule was classed as inactive.

For `O=C(NC1CCCCC1)c1sc(=S)n2c1[nH]c(=O)c1ccccc12`, the “inhibition” value was 10.9% (inactive).

As to `Cc1ccc(-n2nnnc2SCn2nnc3ccccc3c2=O)cc1`, the “inhibition” value was 1.35% (inactive).

As for `Cc1cccc(CCNC(=O)CCc2nc(-c3ccccc3F)no2)c1`, the “inhibition” value was 3.38% (inactive).

In the case of `Cc1cc(C)nc(N(C#N)CN2C(=O)c3ccccc3S2(=O)=O)n1`, the “inhibition” value is 4.05% (inactive).

On to `CCOC(=O)CS(=O)(=O)c1ccc2ccccc2c1`, for which the “inhibition” value was 7.43% (inactive).

As for `Nc1ccc(S(=O)(=O)c2cc(O)c3ccccc3c2O)cc1`, the “inhibition” value was 3.67% (inactive).

On to `CCc1cc(C=NC2CCCCC2)c(O)s1`, for which the “inhibition” value is 18.2% (inactive).

With `CN(C)NC(=S)NC1CCS(=O)(=O)C1` (stereo not given), the result was inactive.

On to `CCCOc1ccc2[nH]cc(C(=O)O)c(=O)c2c1`, for which the “inhibition” value was 1.35% (inactive).

In the case of `Cc1ccc(Oc2ccc(/C=N/O)cn2)cc1`, the outcome was inactive.

Consider `O=S(=O)(Nc1ccc2c(c1)nc1n2CCN(Cc2ccccc2)C1)c1ccc(Cl)cc1`, for which the “inhibition” value was 13.6% (inactive).

With `COCCCNc1nc2c(c(=O)n(C)c(=O)n2C)n1Cc1cccc(OC)c1`, the “inhibition” value was 4.77% (inactive).

On to `CCCCc1c(C)nc2ccc(Br)cc2c1SCCC#N`, for which the molecule was called inactive.

On to `COc1ccc(C)cc1Nc1c2c(nc3ccccc13)CCC2`, for which the call was inactive.

For the molecule `COc1cc2ccccc2nn1`, the “inhibition” value is 8.25% (inactive).

`CC(=O)Nc1nonc1NC(=O)CSC1=NCCS1`: the “inhibition” value is 2.7% (inactive).

Turning to `CNC(=O)CN1C(=O)NC2(CCc3ccccc32)C1=O` (stereo not given), the “inhibition” value was 7.43% (inactive).

Turning to `O=C(CSc1nnc(CN2CCOCC2)n1-c1ccccc1)Nc1ccc(Cl)cc1`, the call was inactive.

For the molecule `CC1(C)CC(=O)C2=C(C1)N(Cc1cccnc1)C(=O)C2(NC(=O)C1CC1)C(F)(F)F` (stereo not given), the “inhibition” value is 17.7% (inactive).

For `Cc1cc(C)cc(N(CCC#N)C(=O)CSc2nc3nc(C)cc(C)n3n2)c1`, the molecule was classed as inactive.

Regarding `O=C(Nc1ccc(C(=O)N2CCOCC2)cc1)c1ccccc1[N+](=O)[O-]`, the outcome was inactive.

Take `Cc1c(C(=O)Nc2cccc([N+](=O)[O-])c2)csc1-c1ccccc1`: the call was inactive.

Regarding `O=C(C1CCN(S(=O)(=O)N2CCOCC2)CC1)N1CCN(Cc2ccc3c(c2)OCO3)CC1`, the “inhibition” value was 2.03% (inactive).

In the case of `CN(CCO)CC(O)CN(c1ccccc1)c1ccccc1` (stereo not given), the molecule was classed as inactive.

On to `CCOC(=O)c1c(Nc2ccccc2N)cc(C)nc1C`, for which the “inhibition” value is 14.2% (inactive).

`COC(=O)c1c[nH]n2c(=O)c(Cc3ccc(F)cc3Cl)c(C)nc12`: the “inhibition” value is 6.14% (inactive).

As for `O=C(CCc1nc(-c2ccccc2F)no1)NC1CCCCCC1`, the result was inactive.

Turning to `CCOc1ccc(N(CC(=O)Nc2ccccc2C(=O)NCc2ccco2)S(C)(=O)=O)cc1`, the molecule was classed as inactive.

As to `CC1CN(Cc2cc(=O)[nH]c(C3CC3)n2)CC(C)O1` (stereo not given), the result was inactive.

`Cn1c(Cn2c(=O)sc3ccccc32)nnc1SCC(=O)NCc1ccc(F)cc1`: the “inhibition” value was 2.05% (inactive).

Consider `Cc1cc(=O)oc2cc(OCC(=O)NCc3cccnc3)ccc12`, for which the “inhibition” value is 2.73% (inactive).

Turning to `Fc1cc(F)cc(NC(=S)NCCCN2CCOCC2)c1`, the “inhibition” value is 4.12% (inactive).

On to `COC(=O)c1ccccc1NC(=O)c1noc2c1CCC2`, for which the “inhibition” value is 12.4% (inactive).

For the molecule `COc1ccccc1NC(=O)CSc1nnc(C)n1CCc1ccccc1`, the call was inactive.

Consider `Cc1ccc(C2CC(c3cccc(Cl)c3)n3nc(N)nc3N2)cc1` (stereo not given), for which the “inhibition” value was 0.68% (inactive).

Take `COc1ccc(C2CC(c3cccs3)n3nc(N)nc3N2)cc1` (stereo not given): the “inhibition” value is 4.09% (inactive).

As to `CCOc1cc(C)nc(NCCc2ccc(OC)c(OC)c2)n1`, the “inhibition” value is 2.03% (inactive).

As to `COc1cc(CNCCc2ccccc2F)ccc1OCc1ccc(Cl)nc1`, the “inhibition” value is 2.73% (inactive).

`Cc1ccc(NC(=O)C(C)NC(=O)OCc2ccccc2)cc1C` (stereo not given): the molecule was classed as inactive.

On to `Cc1cc(=O)[nH]c2c1c(C)nn2C1CCCCC1`, for which the molecule was classed as inactive.

On to `O=C(CC1SCCNC1=O)Nc1ccc(Cl)cc1` (stereo not given), for which the molecule was called inactive.

`CSc1nc(NCCCO)c2c3c(sc2n1)CN(C)CC3`: the “inhibition” value is 1.65% (inactive).

For `Fc1cccc(-c2cc3nc4c(c(NCc5ccco5)n3n2)CCCC4)c1`, the “inhibition” value is 13% (inactive).

Turning to `CCC1=NN2C(=N)/C(=C\c3cccn3-c3cccc(Cl)c3)C(=O)N=C2S1`, the “inhibition” value is 1.65% (inactive).

As to `COc1ccc(NC2CS(=O)(=O)CC2NCc2ccco2)cc1` (stereo not given), the “inhibition” value was 6.82% (inactive).

`COc1cccc(S(=O)(=O)N2CCN(c3ccccc3F)CC2)c1`: the “inhibition” value was 4.05% (inactive).

For `COc1ccccc1CNC(=O)COC(=O)c1ccc(NC(N)=O)cc1`, the “inhibition” value was 8.11% (inactive).

`O=S(=O)(NCc1ccc2c(c1)OCO2)c1cccc(S(=O)(=O)N2CCOCC2)c1`: the outcome was inactive.

In the case of `COCCN1Cc2cccc(C(=O)NCc3ccccn3)c2C1=O`, the “inhibition” value is 7.43% (inactive).

Consider `Cc1cccc(N2CCN(CC(O)COc3ccc(Cl)cc3)CC2)c1` (stereo not given), for which the molecule was called inactive.

For the molecule `COCC(=O)NC1CCN(CC(=O)Nc2ccc(OC)cc2[N+](=O)[O-])CC1`, the molecule was called inactive.

In the case of `CC(=O)NS(=O)(=O)c1cccnc1Nc1cccc(Cl)c1`, the “inhibition” value was 2.03% (inactive).

As for `CCc1nnc(NC(=O)c2ccc3c(c2)C(=O)N(C(C)(C)C)C3=O)s1`, the outcome was inactive.

For `N#Cc1cccc(Oc2ccc(S(=O)(=O)N3CCCC3)cn2)c1`, the call was inactive.

`NC(=O)C1CCCN(CC(=O)Nc2ccccc2C(=O)NC2CC2)C1` (stereo not given): the “inhibition” value is 4.12% (inactive).

For `COC(=O)Cc1cc(=O)n(-c2nc3ccccc3[nH]2)[nH]1`, the “inhibition” value was 4.34% (inactive).

Consider `Cc1cccc(N(CC(=O)N/N=C/c2ccc(OCC(=O)NCc3ccco3)cc2)S(C)(=O)=O)c1C`, for which the call was inactive.

Consider `CCc1ccc(CNCc2cccnc2)cc1`, for which the “inhibition” value is 3.38% (inactive).

As for `Cc1ccc(CNC(=O)COc2ccc3c(c2)CCC3)cc1`, the “inhibition” value was 20.6% (inactive).

Take `CCn1c(CNc2ccc(C)cc2)nnc1SCC(=O)NCc1ccccc1`: the “inhibition” value was 8.11% (inactive).

In the case of `COc1ccc(OC)c(-c2cc(C(=O)NCc3cccs3)no2)c1`, the “inhibition” value is 2.05% (inactive).

Consider `CC1(C)Oc2ccc(C(=O)NC3CCCC3)cc2N(CC(=O)N2CCOCC2)C1=O`, for which the molecule was called inactive.

As for `COc1cc(SC)ccc1C(=O)Nc1c(C)cccc1C`, the molecule was called inactive.

Consider `CC(Oc1ccc(Cl)cc1)C(=O)Nc1ncccn1` (stereo not given), for which the result was inactive.

In the case of `N[C@@H](Cc1c[nH]c2ccccc12)C(=O)O`, the “inhibition” value is 1.65% (inactive).

As to `O=C(CCc1c[nH]c2ccccc12)NC1CC1`, the molecule was classed as inactive.
